# Compounds without any hit were thinned out: in the full panel of roughly 83,000, 20% have a hit.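 Values shown are percent growth following 48 h exposure of cells in 96-well plates to a single concentration of compound; below 10 was considered active.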 Values without a mark were called inactive. Calls of active or inactive are those of the source.
# Legend:
# Assay in all cases: NCI-60 one-dose screen, 48 h (100 = growth as untreated, 0 = no growth, -100 = all killed)
# RPMI-8226 leukemia = conditions: 10 µM unless noted
# OVCAR-8 ovarian = conditions: 10 µM unless noted
# OVCAR-5 ovarian = conditions: 10 µM unless noted
# SK-OV-3 ovarian = conditions: 10 µM unless noted
# IGROV1 ovarian = conditions: 10 µM unless noted
# OVCAR-3 ovarian = conditions: 10 µM unless noted
# HS 578T breast = conditions: 10 µM unless noted
# NCI/ADR-RES ovarian = conditions: 10 µM unless noted
# T-47D breast = conditions: 10 µM unless noted
# BT-549 breast = conditions: 10 µM unless noted
# MDA-MB-435 melanoma = conditions: 10 µM unless noted
# SW-620 colon = conditions: 10 µM unless noted
# MCF7 breast = conditions: 10 µM
# HCT-116 colon = conditions: 10 µM unless noted
# HCC-2998 colon = conditions: 10 µM unless noted
# KM12 colon = conditions: 10 µM unless noted
# OVCAR-4 ovarian = conditions: 10 µM unless noted
SMILES,growth (RPMI-8226 leukemia),growth (OVCAR-8 ovarian),growth (OVCAR-5 ovarian),growth (SK-OV-3 ovarian),growth (IGROV1 ovarian),growth (OVCAR-3 ovarian),growth (HS 578T breast),growth (NCI/ADR-RES ovarian),growth (T-47D breast),growth (BT-549 breast),growth (MDA-MB-435 melanoma),growth (SW-620 colon),growth (MCF7 breast),growth (HCT-116 colon),growth (HCC-2998 colon),growth (KM12 colon),growth (OVCAR-4 ovarian)
COc1cc(-c2c3c(c(Br)n2Cc2ccccc2)-c2nc(N)sc2CC3)cc(OC)c1OC,71.9%,89.2%,107%,107%,110%,95.6%,80%,87.4%,63.8%,94.1%,35.8%,74.9%,61.4%,69.2%,96.3%,88.6%,
c1ccc2cc3c(Nc4ccc(N5CCOCC5)cc4)ccnc3cc2c1,60.1%,94.3%,97%,107%,89.5%,96%,103%,91.1%,95.5%,99.3%,95.6%,101%,84%,90.2%,109%,102%,
CCCC(c1nnnn1C1CCCCC1)N1CCN(C(=O)c2ccco2)CC1 (stereo unspecified),28.9%,86.4%,89.4%,79.5%,69.2%,25.2%,60.7%,46.1%,92.9%,58.9%,-21.7% (active),22.4%,45.4%,31.7%,76.4%,47.5%,
O=C(Nc1ccc(Cl)cc1)N1CCN(c2ccc3nncn3n2)CC1,-20.9% (active),30.5%,87.2%,-3.29% (active),72.3%,-7.82% (active),-40.7% (active),63.2%,-54.9% (active),43.4%,-81.4% (active),-88% (active),-53.4% (active),-83.4% (active),-33.6% (active),-40.8% (active),
COCCN(C(=O)Cc1cccs1)C(C(=O)NCc1ccc(OC)cc1)c1ccc(C(C)C)cc1 (stereo unspecified),93.2%,80.9%,106%,87.5%,,51.5%,76.2%,73.8%,87%,93.9%,104%,85.3%,85.4%,68.7%,81.4%,84.2%,
O=C(Nc1ccccc1O)c1ccc(Oc2cccc(C(=O)Nc3ccccc3O)c2)cc1,8.97% (active),16.7%,50.7%,26.6%,18.6%,27.3%,40.6%,5.02% (active),26.1%,3.78% (active),28.3%,18.4%,11.3%,9.66% (active),21%,15.8%,
CCOC(=O)c1cc2c(n1Cc1ccccc1OC)-c1oncc1CCC2,14.9%,35.4%,69.5%,24.2%,,8.96% (active),10.9%,15%,38.6%,54.9%,-1.95% (active),23.8%,14%,29.5%,53.6%,41.9%,
CCN1CCN(c2cc(C)c3cc(NC(=O)c4ccc(OC)c(OC)c4)ccc3n2)CC1,16.7%,58.9%,88.7%,39.8%,36.6%,12.5%,32.6%,28.1%,58.4%,42.3%,-42% (active),16.7%,17.9%,26.3%,81.9%,26.2%,
CNCCNc1nc2ccccc2c2c(=O)c3cccc(OC)c3sc12,-31.4% (active),23.7%,47.3%,,29.7%,29.4%,40.8%,,54.4%,73.1%,-72.7% (active),-80.1% (active),-67.5% (active),-68.2% (active),-52.3% (active),-47.9% (active),22.8%
CCn1c(SCC(=O)Nc2cc(C(F)(F)F)ccc2Cl)nc2ccccc2c1=O,14.2%,60.9%,78.3%,76.5%,34.2%,52.4%,43.8%,47.3%,50.6%,64.3%,18.1%,49.1%,28.9%,32.2%,11.7%,10.3%,
FC(F)(F)c1cccc(Nc2nc(-c3ccccc3)nc3ncccc23)c1,-39.8% (active),89.4%,107%,90.2%,98.8%,32.2%,-49.5% (active),86.3%,82.9%,60.8%,-79.4% (active),-53% (active),68.2%,28.5%,-68.3% (active),38.1%,
CCOc1cc(Cl)c(C(C)NC(=O)c2cccc(OC)c2)cc1OCC (stereo unspecified),-6.93% (active),-19.9% (active),30.2%,35.4%,28.2%,-82.5% (active),18%,1.86% (active),13.5%,-27.7% (active),-28.6% (active),-50.9% (active),3.38% (active),-57.5% (active),-85.1% (active),0.624% (active),
O=C(Nc1ccc(F)c(Cl)c1)Nc1ccc(Cl)c(Cl)c1,65.8%,92.4%,114%,84.3%,73.6%,61.1%,72.4%,59.1%,85.5%,64%,-7.47% (active),35%,55.1%,,94.6%,51.6%,
COc1ccc(Cn2cc(Cn3c(=O)c(-c4nc5ccccc5[nH]4)cc4ccccc43)nn2)c(OC)c1OC,16.1%,23.9%,19.1%,,27%,-32.5% (active),-9.86% (active),,29.7%,-12.2% (active),-79.6% (active),16.9%,17.1%,5.1% (active),-11.7% (active),4.44% (active),0.605% (active)
COc1ccc(CCN2CCC(CN(C)Cc3cnn(-c4ccccc4)c3)CC2)cc1,15.6%,15.3%,57.4%,39.2%,28.9%,37.4%,67.1%,12%,36.4%,32.5%,38.1%,26%,12.4%,21.5%,21.5%,22.5%,
COc1ccc2occ(C3=C(c4c[nH]c5ccccc45)C(=O)NC3=O)c2c1,53%,63.9%,68.6%,,41.5%,26.8%,33.9%,,57%,35.7%,1.76% (active),22.6%,21.6%,26.5%,74.5%,20.8%,-24.3% (active)
O=C(Nc1ccccc1O)c1ccc(-c2ccc(Cl)cc2Cl)o1,74.1%,94.3%,99.2%,94.5%,88.3%,85.6%,93.8%,90.3%,77.2%,91.7%,96.9%,101%,87.5%,68.7%,96.5%,78.8%,
COc1ccccc1CNC(=O)C1c2ccccc2C(=O)N(CC(C)C)C1c1cccs1 (stereo unspecified),2.15% (active),50.5%,84.2%,106%,71.8%,58%,68.8%,71.4%,42.5%,78.9%,71%,78.6%,66.4%,,48.3%,32.7%,

# — PubChem BioAssay (NCI)
